In PubChem BioAssay (EPA / NIEHS):
“And” between values parts separate entries of the source, which are not always exact repeats. Equal values may be shown once. Some structures have more than one record in an assay (separate samples or runs), and their calls can disagree. The source made the active and inactive calls. Rule for the calls: active = hit-call score of the fitted dose curve at least 0.9, where 1 is the maximum; inactive = score below 0.9.

Key:
[1] = ATG_PBREM_CIS: Attagene CIS-FACTORIAL HepG2 Assay for human Phenobarbital-responsive Enhancer Module (PBREM) (AID 2282955); details: HepG2 PBREM cis-reporter, Attagene multiplexed transcription; actives raise or lower the signal
Summary of the method: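 Cells were transfected with cis-element reporter units and treated for 24 h, after which RNA was extracted and reporter transcripts measured by RT-PCR and capillary electrophoresis.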

[2] = target: Paired box protein Pax-6 (Homo sapiens) (UniProt P26367); assay: ATG_Pax6_CIS: Attagene CIS-FACTORIAL HepG2 Assay for human Paired Box 6 (PAX6) (AID 2282956); details: HepG2 CIS-FACTORIAL PAX6 reporter transcription, RNA readout; actives raise or lower the signal
Summary of the method: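 Transient MRTU transfection of HepG2 → compound exposure 24 h → TriZol RNA, oligo(dT) RT → PCR, 6-FAM primer extension, HpaI cut → capillary electrophoresis; activity fitted both directions against DMSO.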

[3] = ATG_PXRE_CIS: Attagene CIS-FACTORIAL HepG2 Assay for human Pregnane X Receptor Element (PXRE) (AID 2282957); details: HepG2 Attagene CIS-FACTORIAL PXRE reporter, mRNA; actives raise or lower the signal
Summary of the method: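 HepG2 cells transiently transfected with cis-regulated multiple reporter transcription units; endogenous factor activity measured as reporter mRNA 24 h after dosing. RT-PCR, fluorescent primer extension, HpaI digestion, capillary electrophoresis; bidirectional fit versus DMSO baseline.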

[4] = ATG_PPRE_CIS: Attagene CIS-FACTORIAL HepG2 Assay for human Peroxisome Proliferator-activated Response Element (PPRE) (AID 2282958); details: HepG2 PPRE cis-element reporter, Attagene transcription factor profiling; actives raise or lower the signal
Summary of the method: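 In this cell-based multiplex, a PPRE cis element drives a reporter sequence in transiently transfected HepG2 cells. Following 24 h treatment, labeled cDNA amplicons are sized and quantified by capillary electrophoresis, with DMSO defining baseline.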

[5] = ATG_RORE_CIS: Attagene CIS-FACTORIAL HepG2 Assay for human RAR-related Orphan Receptor Element (RORE) (AID 2282959); details: HepG2 Attagene cis-factorial RORE reporter, mRNA; actives raise or lower the signal
Summary of the method: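 Endogenous factor activity at a cis response element is read as reporter transcript levels in HepG2 cells, 24 h post-dose. Transcripts are quantified by RT-PCR with capillary electrophoresis, and data fitted in both directions against DMSO.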

[6] = ATG_Sox_CIS: Attagene CIS-FACTORIAL HepG2 Assay for human SRY-box transcription factor (SOX) (AID 2282960); details: HepG2 Attagene cis-factorial SOX reporter, mRNA; actives raise or lower the signal
Summary of the method: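 Measures mRNA induction of a SOX1-associated reporter in HepG2 after 24 h dosing. Fluorescently labelled RT-PCR fragments are separated by capillary electrophoresis, and gain or loss relative to DMSO control is fitted.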

[7] = target: Transcription factor Sp1 (Homo sapiens) (UniProt P08047); assay: ATG_Sp1_CIS: Attagene CIS-FACTORIAL HepG2 Assay for human Specificity Protein 1 (Sp1) (AID 2282961); details: HepG2 Sp1 cis-reporter transcription, actives raise or lower the signal
Summary of the method: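 Cells: HepG2, transiently transfected with cis-regulated multiplexed reporters. Exposure: 24 h. Detection: reporter transcripts amplified, fluorescently labeled, restriction-digested and sized by capillary electrophoresis. Analysis: bidirectional fit relative to DMSO.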

[8] = ATG_SREBP_CIS: Attagene CIS-FACTORIAL HepG2 Assay for human Sterol Regulatory Element Binding (SREBP) (AID 2282962); details: HepG2 Attagene cis-factorial SREBP reporter, mRNA; actives raise or lower the signal
Summary of the method: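 Transfected HepG2 (cis-regulated reporter library, endogenous TFs) → compound 24 h → total RNA → oligo(dT) RT → reporter-specific PCR → FAM primer extension, HpaI cut → CE fluorescence. Fit bidirectional vs DMSO.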

[9] = target: Signal transducer and activator of transcription 3 (Homo sapiens) (UniProt P40763); assay: ATG_STAT3_CIS: Attagene CIS-FACTORIAL HepG2 Assay for human Signal Transducer and Activator of Transcription 3 (STAT3) (AID 2282963); details: HepG2, Attagene cis-factorial STAT3 reporter transcription; actives raise or lower the signal
Summary of the method: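 Transcript-level reporter assay. HepG2 transient MRTU transfection, 24 h exposure, fluorescence detection after RT-PCR and CE; DMSO baseline.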

[10] = ATG_TA_CIS: Attagene CIS-FACTORIAL HepG2 Assay for human TA Basal Promoter (AID 2282964); details: HepG2 Attagene CIS-factorial TA basal promoter reporter; actives raise or lower the signal
Summary of the method: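 HepG2 cells transiently transfected with multiple reporter units under cis promoter elements, reporting endogenous transcription factor activity; this endpoint tracks the TA basal promoter as background control. Reporter mRNA after 24 h dosing measured by RT-PCR/capillary electrophoresis; bidirectional fits versus DMSO.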

Measured: AC50

Transcription factor Sp1 (Homo sapiens), sequence (P08047 whole entry, looked up): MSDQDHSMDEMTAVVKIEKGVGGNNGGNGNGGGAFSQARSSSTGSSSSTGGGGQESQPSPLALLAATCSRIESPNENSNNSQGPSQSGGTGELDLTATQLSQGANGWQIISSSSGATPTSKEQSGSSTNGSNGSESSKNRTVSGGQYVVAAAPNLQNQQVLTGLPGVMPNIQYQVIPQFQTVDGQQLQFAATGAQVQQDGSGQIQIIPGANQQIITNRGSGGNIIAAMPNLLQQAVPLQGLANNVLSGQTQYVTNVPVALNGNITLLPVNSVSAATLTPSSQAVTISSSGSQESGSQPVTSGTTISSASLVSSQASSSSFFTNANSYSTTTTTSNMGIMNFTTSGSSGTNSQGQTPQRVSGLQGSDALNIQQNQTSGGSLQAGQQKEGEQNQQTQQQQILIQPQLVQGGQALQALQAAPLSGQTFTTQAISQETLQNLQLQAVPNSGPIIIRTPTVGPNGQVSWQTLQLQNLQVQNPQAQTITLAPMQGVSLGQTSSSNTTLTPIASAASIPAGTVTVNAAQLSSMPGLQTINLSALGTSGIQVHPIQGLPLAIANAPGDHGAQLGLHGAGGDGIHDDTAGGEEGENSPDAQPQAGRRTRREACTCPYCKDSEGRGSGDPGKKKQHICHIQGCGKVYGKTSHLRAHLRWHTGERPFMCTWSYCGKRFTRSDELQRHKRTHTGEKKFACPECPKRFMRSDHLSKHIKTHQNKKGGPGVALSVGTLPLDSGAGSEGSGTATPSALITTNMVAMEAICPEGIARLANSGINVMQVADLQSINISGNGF
Paired box protein Pax-6 (Homo sapiens), sequence (P26367 whole entry, looked up): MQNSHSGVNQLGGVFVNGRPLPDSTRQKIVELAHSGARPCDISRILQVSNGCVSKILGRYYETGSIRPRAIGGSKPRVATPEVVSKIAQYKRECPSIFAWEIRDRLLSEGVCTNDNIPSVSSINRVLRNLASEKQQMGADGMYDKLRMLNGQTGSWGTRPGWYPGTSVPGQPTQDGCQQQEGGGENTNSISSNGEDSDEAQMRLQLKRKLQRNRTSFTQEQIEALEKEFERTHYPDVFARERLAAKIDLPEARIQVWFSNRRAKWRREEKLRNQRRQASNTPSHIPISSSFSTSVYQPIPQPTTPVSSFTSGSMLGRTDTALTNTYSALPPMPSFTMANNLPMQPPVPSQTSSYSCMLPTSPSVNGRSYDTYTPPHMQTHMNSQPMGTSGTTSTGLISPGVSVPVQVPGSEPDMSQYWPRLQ
Signal transducer and activator of transcription 3 (Homo sapiens), sequence (P40763 whole entry, looked up): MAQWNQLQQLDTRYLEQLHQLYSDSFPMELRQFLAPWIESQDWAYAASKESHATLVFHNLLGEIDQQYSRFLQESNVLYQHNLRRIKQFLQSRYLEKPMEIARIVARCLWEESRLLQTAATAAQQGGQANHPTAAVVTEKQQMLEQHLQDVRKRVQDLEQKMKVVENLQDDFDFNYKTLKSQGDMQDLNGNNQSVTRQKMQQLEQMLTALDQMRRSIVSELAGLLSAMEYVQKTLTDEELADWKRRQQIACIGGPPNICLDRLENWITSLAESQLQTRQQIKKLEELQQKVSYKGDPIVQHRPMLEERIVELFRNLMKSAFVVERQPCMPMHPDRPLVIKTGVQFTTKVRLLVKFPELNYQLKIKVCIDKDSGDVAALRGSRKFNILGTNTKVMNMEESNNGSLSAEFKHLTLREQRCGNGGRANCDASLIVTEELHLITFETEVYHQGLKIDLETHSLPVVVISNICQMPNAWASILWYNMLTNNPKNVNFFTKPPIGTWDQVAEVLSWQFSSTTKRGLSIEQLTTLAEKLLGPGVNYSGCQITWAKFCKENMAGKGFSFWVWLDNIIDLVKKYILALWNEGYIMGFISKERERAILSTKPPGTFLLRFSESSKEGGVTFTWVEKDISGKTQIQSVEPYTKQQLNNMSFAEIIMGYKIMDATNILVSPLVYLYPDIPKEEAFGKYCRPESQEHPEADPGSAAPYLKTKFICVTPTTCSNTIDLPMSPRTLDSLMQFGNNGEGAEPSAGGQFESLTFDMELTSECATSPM

CC[C@H](c1ccc(O)cc1)[C@@H](CC)c1ccc(O)cc1
active: [3] 3.02 µM [middle of 4 runs]
inactive: all other assays above

CN1CCN(c2ccccc2/C=C2\SCCN(c3ccc(Cl)c(Cl)c3)C2=O)CC1
active: [3] 2.88 µM | [8] 5.37 µM
inactive: all other assays above

CCCCC(CC)COC(=O)CCCCC(=O)OCc1ccccc1 (stereo not drawn)
active: [3] 12.4 µM
inactive: all other assays above

CC(C)CCCCCCOC(=O)CCCCC(=O)OCCCCCCC(C)C
active: [3] 100 µM
not listed: [1] | [5]
inactive: all other assays above

C[C@@H]1C[C@H]2[C@@H]3CCC4=CC(=O)C=C[C@]4(C)[C@@]3(F)[C@@H](O)C[C@]2(C)[C@@]1(O)C(=O)COP(=O)(O)O
inactive: [2] | [3] | [4] | [5] | [6] | [7] | [8] | [9] | [10]
active: [3] 25.9 µM

CN1CCC[C@H]1c1cccnc1
not listed: [4]
inactive: all other assays above

Oc1cccc(O)c1
not listed: [1]
inactive: all other assays above

O=[N+]([O-])c1ccc(O)cc1
not listed: [5]
inactive: all other assays above

COCC(C)OCC(C)O (stereo not drawn)
inactive: all assays above

CC(O)C(=O)O (stereo not drawn)
not listed: [4]
inactive: all other assays above

c1ccc2c(c1)Cc1ccccc1-2
active: [3] 72.4 µM
not listed: [1] | [4]
inactive: all other assays above

CCCCCCCCC(=O)O
not listed: [4]
inactive: all other assays above

CCCCCCCCCCCCCCCS(=O)(=O)Oc1ccccc1
active: [3] 0.778 µM
not listed: [4]
inactive: all other assays above

CC(O)CO (stereo not drawn)
not listed: [1]
inactive: all other assays above

CCCCCCCC(=O)O
not listed: [4]
inactive: all other assays above

CN(C)C=O
not listed: [4]
inactive: all other assays above

CCCCCCCCCCCCN1CCCC1=O
active: [3] 4.43 µM
inactive: all other assays above

OC1CCC(C2CCCCC2)CC1 (stereo not drawn)
active: [2] 127 µM | [3] 26.7 µM and 25.6 µM and 28.6 µM
inactive: [2] | [3] | [4] | [5] | [6] | [7] | [8] | [9] | [10]

COC(=O)CCCCC(=O)OC
not listed: [1]
inactive: all other assays above

OCCC(F)(F)C(F)(F)C(F)(F)C(F)(F)C(F)(F)C(F)(F)C(F)(F)C(F)(F)F
active: [1] 52.5 µM and 222 µM | [2] 43.3 µM and 176 µM | [3] 52.1 µM and 98.7 µM | [5] 25.7 µM | [6] 33.4 µM and 150 µM | [7] 48.4 µM and 150 µM | [8] 222 µM
inactive: [5] | [8] | [9] | [10]

CC(C)(C)CC(C)(C)c1ccc(O)c(-n2nc3ccccc3n2)c1
active: [3] 1.15 µM
inactive: all other assays above

COCC(C)O (stereo not drawn)
not listed: [1] | [4] | [5]
inactive: all other assays above

Cc1oc(-c2ccccc2)nc1CCOc1ccc(C[C@H](Nc2ccccc2C(=O)c2ccccc2)C(=O)O)cc1
active: [2] 14.4 µM
not listed: [1] | [4]
inactive: all other assays above

CC(C)(C)c1ccc(O)c(C(C)(C)C)c1
active: [3] 7.21 µM
not listed: [4]
inactive: all other assays above

FC(F)(I)C(F)(F)C(F)(F)C(F)(F)C(F)(F)C(F)(F)I
active: [2] 16 µM | [10] 16 µM
inactive: all other assays above

Cc1cc(CCN2CCN(c3nsc4ccccc34)CC2)cc2c1NC(=O)CC2(C)C
active: [1] 6.35 µM | [3] 1.16 µM | [5] 6.32 µM | [7] 14.7 µM
not listed: [4]
inactive: all other assays above

NC(=O)N(O)[C@@H]1C=C[C@H](Oc2cccc(Oc3ccc(F)cc3)c2)C1
active: [2] 33 µM | [3] 12.9 µM | [5] 18.2 µM | [8] 18.3 µM
not listed: [1]
inactive: all other assays above

CC(=O)NC1(c2cccc(F)c2)CCN(CC[C@@]2(c3ccc(Cl)c(Cl)c3)CN(c3ccccc3)C(=O)CO2)CC1
inactive: [9]
active: [1] 56.2 µM | [2] 26 µM | [3] 1.42 µM | [4] 55.6 µM | [5] 50.2 µM | [6] 55.9 µM | [7] 44.4 µM | [8] 8.79 µM | [10] 16.8 µM

CCc1ccc(CCOc2ccc(CC3SC(=O)NC3=O)cc2)nc1 (stereo not drawn)
inactive: [1] | [2] | [5] | [6] | [7] | [8] | [9] | [10]
active: [3] 6.6 µM and 1.59 µM | [8] 26.2 µM

CC(C)(C)c1cccc(C(C)(C)C)c1O
active: [2] 162 µM | [7] 165 µM
not listed: [5]
inactive: all other assays above

C=C(C)C(=O)OCCC(F)(F)C(F)(F)C(F)(F)C(F)(F)C(F)(F)C(F)(F)F
not listed: [4]
inactive: all other assays above

N#C[C@@H]1CC(F)(F)CN1C(=O)CNC1CC2CCC(C1)N2c1ncccn1 (stereo partly drawn)
active: [3] 75.6 µM
not listed: [1]
inactive: all other assays above

CC(=O)CC(C)(C)O
inactive: [2] | [3] | [4] | [5] | [6] | [7] | [8] | [9] | [10]
active: [3] 25 µM

CCC(C)(C)C1CCC(O)CC1 (stereo not drawn)
active: [3] 21.9 µM [middle of 4 runs]
not listed: [5]
inactive: all other assays above

CCN(CC)CCNc1ccc(CNC=O)c2sc3ccc(OC)cc3c(=O)c12
active: [7] 0.98 µM
not listed: [1] | [5]
inactive: all other assays above

NC(=O)N1C(=O)C(C(=O)c2cc(Cl)cs2)c2cc(F)c(Cl)cc21 (stereo not drawn)
active: [1] 11 µM | [3] 4.07 µM | [5] 13.7 µM | [8] 4.78 µM
inactive: all other assays above

CCCCC(CC)COC(=O)CCCCC(=O)OCC(CC)CCCC (stereo not drawn)
inactive: all assays above

OC1CCCCC1
inactive: all assays above

Oc1cc2ccccc2c2ccccc12
active: [3] 3.71 µM
not listed: [1]
inactive: all other assays above
